Test [1] is described as follows: optical density shifts of acrAB sulA E. coli – strain DRC41, OD650, 48 h, E. coli filamentation inducer project, primary screen (AID 1152).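 Further: E. coli MC1000 strain DRC41 lacking acrAB efflux pump and sulA.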 Particulars: higher = more signal, called active from +8 up or from −8 down.
A short description of test [2]: probe aLefty1 binding on compound microarray – biochemical, small-molecule microarray, 635/667 nm fluorescence, primary screen (AID 1153).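 Further: score merges spot fluorescence with signal-to-noise ratio from the scanned slide images.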 As to conditions: higher = more signal.
Test [3] can be described thus: plasmodial surface anion channel blockers, osmotic lysis – cell-based, P. falciparum Indochina, OD700, 1 h, primary screen (AID 1154). Particulars: P. falciparum Indochina infected RBC osmotic lysis, higher = more signal, called active from +8 up or from −8 down.
The nature of test [4]: plasmodial surface anion channel blockers, osmotic lysis – cell-based, P. falciparum Indochina, OD700, 2 h, primary screen (AID 1155).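 Further: lysis reports solute entry through the parasite surface anion channel PSAC.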 Particulars: P. falciparum Indochina infected erythrocytes, higher = more signal, called active from +8 up or from −8 down.
A short description of test [5]: changes in parasitized red cell lysis, either direction – P. falciparum Indochina, OD700, 3 h, PSAC antagonist project, primary screen (AID 1156). Particulars: P. falciparum-infected erythrocytes, osmotic lysis, higher = more signal, called active from +8 up or from −8 down.
Test [6] is described as follows: plasmodial surface anion channel blockers, osmotic lysis – cell-based, P. falciparum Indochina, OD700, 18 h, primary screen (AID 1157). Particulars: P. falciparum Indochina infected erythrocytes, osmotic lysis OD700, 18 h; higher = more signal, called active from +8 up or from −8 down.
Test [7] is described as follows: S6 kinase pathway phospho-S6 level changes – cell-based, A549, cytoblot, luminescence, serum-stimulated, primary screen (AID 1158).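 Further: serum-stimulated A549 lung adenocarcinoma cells; signal is phosphorylated S6 detected by cytoblot immunostaining with HRP secondary.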 Particulars: 5 h, higher = more signal.
The target of test [8] is NADPH oxidase 2 (Homo sapiens) (UniProt P04839). In words: compounds shifting NOX2 Amplex Red fluorescence – cell-based, HEK293-NOX2, PMA-stimulated, NOX inhibitor project, primary screen (AID 1159). Further: test concentration not given here. Particulars: 45 min, higher = more signal, called active from +8 up or from −8 down.
Test [9] addresses NADPH oxidase 4 (Homo sapiens) (UniProt Q9NPH5). In words: compounds shifting NOX4 Amplex Red fluorescence – cell-based, HEK293-NOX4, tetracycline-induced, NOX inhibitor project, primary screen (AID 1160). As to conditions: HEK293-NOX4, Amplex Red H2O2 fluorescence, 45 min; higher = more signal, called active from +8 up or from −8 down.
For test [10], the target named is NADPH oxidase 5 (Homo sapiens) (UniProt Q96PH1). Briefly: compounds shifting NOX5 Amplex Red fluorescence – cell-based, HEK293-NOX5, NOX inhibitor project, primary screen (AID 1161). Particulars: HEK293-NOX5, ionomycin, 45 min, higher = more signal.

The source made the active and inactive calls.

Chain of NADPH oxidase 5 (Homo sapiens) (Q96PH1 whole entry, looked up): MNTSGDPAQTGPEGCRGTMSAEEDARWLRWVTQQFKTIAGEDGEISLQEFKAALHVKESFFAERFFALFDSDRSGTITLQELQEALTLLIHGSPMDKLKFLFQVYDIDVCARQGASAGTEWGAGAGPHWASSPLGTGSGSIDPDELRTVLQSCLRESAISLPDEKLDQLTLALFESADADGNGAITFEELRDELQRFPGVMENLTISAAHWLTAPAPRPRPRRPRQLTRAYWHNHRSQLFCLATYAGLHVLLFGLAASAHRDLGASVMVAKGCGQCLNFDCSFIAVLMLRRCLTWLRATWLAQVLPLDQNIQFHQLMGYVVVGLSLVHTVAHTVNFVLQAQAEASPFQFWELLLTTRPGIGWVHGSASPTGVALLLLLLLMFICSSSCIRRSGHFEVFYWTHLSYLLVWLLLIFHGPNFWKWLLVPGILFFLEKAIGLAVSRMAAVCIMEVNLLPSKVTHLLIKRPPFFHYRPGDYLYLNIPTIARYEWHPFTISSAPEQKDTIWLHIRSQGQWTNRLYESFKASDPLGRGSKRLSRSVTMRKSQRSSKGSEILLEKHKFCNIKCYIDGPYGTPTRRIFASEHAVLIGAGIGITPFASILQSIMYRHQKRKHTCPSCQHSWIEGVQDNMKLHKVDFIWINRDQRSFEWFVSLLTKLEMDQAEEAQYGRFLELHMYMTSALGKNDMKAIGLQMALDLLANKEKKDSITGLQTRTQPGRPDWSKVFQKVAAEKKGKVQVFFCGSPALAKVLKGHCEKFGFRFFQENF
Chain of NADPH oxidase 2 (Homo sapiens) (P04839 whole entry, looked up): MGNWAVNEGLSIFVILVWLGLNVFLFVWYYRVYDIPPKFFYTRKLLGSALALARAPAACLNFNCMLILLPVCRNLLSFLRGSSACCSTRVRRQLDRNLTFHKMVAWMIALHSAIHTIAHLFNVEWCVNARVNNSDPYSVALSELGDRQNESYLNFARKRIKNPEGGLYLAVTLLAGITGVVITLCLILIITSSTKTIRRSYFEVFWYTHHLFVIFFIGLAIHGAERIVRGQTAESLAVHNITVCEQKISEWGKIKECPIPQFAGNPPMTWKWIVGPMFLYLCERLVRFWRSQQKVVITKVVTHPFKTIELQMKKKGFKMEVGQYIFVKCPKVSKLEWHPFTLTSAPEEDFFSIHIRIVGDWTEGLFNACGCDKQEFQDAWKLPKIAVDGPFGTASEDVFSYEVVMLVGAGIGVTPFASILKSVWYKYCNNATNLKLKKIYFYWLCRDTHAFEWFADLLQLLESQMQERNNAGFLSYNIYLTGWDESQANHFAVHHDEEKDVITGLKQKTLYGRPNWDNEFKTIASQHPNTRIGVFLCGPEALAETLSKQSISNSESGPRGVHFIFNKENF
Chain of NADPH oxidase 4 (Homo sapiens) (Q9NPH5 whole entry, looked up): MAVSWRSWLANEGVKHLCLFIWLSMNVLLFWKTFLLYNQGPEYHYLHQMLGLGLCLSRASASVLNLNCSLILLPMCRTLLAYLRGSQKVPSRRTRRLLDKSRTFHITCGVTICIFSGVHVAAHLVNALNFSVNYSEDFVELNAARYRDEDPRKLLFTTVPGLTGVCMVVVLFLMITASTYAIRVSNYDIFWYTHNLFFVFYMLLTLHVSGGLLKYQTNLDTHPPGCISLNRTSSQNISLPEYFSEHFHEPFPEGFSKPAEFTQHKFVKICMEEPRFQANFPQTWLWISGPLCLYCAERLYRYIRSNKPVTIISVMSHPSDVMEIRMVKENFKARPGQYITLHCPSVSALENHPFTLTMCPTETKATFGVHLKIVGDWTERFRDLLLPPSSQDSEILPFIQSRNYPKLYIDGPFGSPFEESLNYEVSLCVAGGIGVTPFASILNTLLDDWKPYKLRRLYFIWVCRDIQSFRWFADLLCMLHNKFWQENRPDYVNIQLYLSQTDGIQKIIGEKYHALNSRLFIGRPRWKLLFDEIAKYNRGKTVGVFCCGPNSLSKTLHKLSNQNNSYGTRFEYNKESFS

For `C=CCC(OC(C)=O)[C@@H]1[C@@H](N(Cc2cc3ccccc3o2)C(=O)c2cccc3ccccc23)c2cc(OCCCO)ccc2N1C(=O)Cc1ccc(OC)cc1` (stereo not given in full), the z-score was -0.901 (inactive) in test [1]; 1.7 (inactive) in test [3]; 0.923 (inactive) in test [4]; 1.66 (inactive) in test [5]; 0.629 (inactive) in test [6]; 0.907 in test [7]. Moreover, the z-score was -1.79 (inactive) in [8], -0.428 (inactive) in test [9] and -1.57 in [10]. In test [2], this molecule displayed a composite z-score of -0.195.
`CCOC(=O)C[C@H]1[C@H](OC(=O)c2ccc(C(=O)c3ccccc3)cc2)[C@@H](NC(=O)c2ccc3ccccc3n2)c2cc(OCCCO)ccc2N1C(=O)c1ccc2ccccc2n1`: the z-score was 1.14 (inactive) in test [1]; 5.2 (inactive) in test [3]; 1.1 (inactive) in test [4]; -0.327 (inactive) in test [5]; 0.579 (inactive) in [6]; 0.495 in test [7]. Further, the z-score in [8] was -0.0371 (inactive); in [9], 0.532 (inactive); in [10], 1.03. Further, in [2], the composite z-score was determined as 0.464.
`Cc1ccc(C(C)CC(O)C2C=CC3C(=O)NC(=O)C3N2Nc2ccccn2)o1` (stereo not given): the z-score in [1] is 0.488 (inactive); in test [3], 0.494 (inactive); in [4], 0.481 (inactive); in test [5], -0.284 (inactive); in test [6], 0.606 (inactive); in [7] it was -0.439. Moreover, the z-score in test [8] is 0.36 (inactive); in [9], -2.17 (inactive); in [10], -1.52. This molecule returned a composite z-score in test [2] of -0.154.
As for `CO[C@H]1O[C@H](CO)[C@@H](OC(=O)Nc2ccc3c(c2)OCO3)[C@H](OC(=O)Nc2ccc3c(c2)OCO3)[C@H]1OC(=O)Nc1ccc2c(c1)OCO2`, the z-score was 0.164 (inactive) in [1]; 6.86 (inactive) in [3]; 1.04 (inactive) in test [4]; 0.608 (inactive) in [5]; 0.519 (inactive) in [6]; -0.489 in test [7]. Also, the z-score was -1.44 (inactive) in [8], -0.847 (inactive) in test [9] and -1.69 in [10]. For the same molecule, in test [2], the composite z-score is 0.457.
Consider `C=CCOC(=O)[C@@H]1[C@H]2C(=O)O[C@H](c3ccccc3)[C@H](c3ccccc3)N2[C@H](c2ccc(OCCOC(=O)[C@H]3C[C@H]4C(=O)N[C@@H](CC(C)C)C(=O)N4[C@H]3c3cccc(OCCO)c3)cc2)[C@@]12C(=O)Nc1ccc(I)cc12`, for which the z-score in test [1] is -0.0888 (inactive); in [3], 2.85 (inactive); in [4] it was -0.154 (inactive); in test [5] it was 0.789 (inactive); in test [6] it was -1.24 (inactive); in test [7] it was 0.456. The z-score in test [8] is 1.07 (inactive); in test [9], 1.02 (inactive); in test [10], 0.73. In addition, the composite z-score in [2] is 0.185.
Regarding `C=CCN1C(=O)[C@@]2(O[C@@H](CCO)[C@H]([Si](C)(C)c3ccc(OC)cc3)[C@H]2C)c2cc(NC(C)=O)ccc21`, the z-score in [1] was -0.149 (inactive); in test [3], 23.7 (active); in [4], 8.14 (active); in test [5], 0.502 (inactive); in test [6], 1.26 (inactive); in [7] it was 0.0792. Besides, the z-score in test [8] is -1.07 (inactive); in [9], -0.0526 (inactive); in [10], -0.391. The molecule also displayed a composite z-score in test [2] of 0.0429.
On to `C[N+](C)(C)CCCC[C@@H]1NC(=O)[C@@H]2C[C@H](C(=O)NCCCCCCNC(=O)CS)[C@H](c3cccc(OCCO)c3)N2C1=O`, for which the z-score in test [1] was -0.0169 (inactive); in test [3], 5.87 (inactive); in test [4] it was 1.39 (inactive); in test [5], -0.293 (inactive); in test [6] it was 0.644 (inactive); in test [7], 0.133. For the same molecule, the z-score was 1.85 (inactive) in test [8], 1.12 (inactive) in test [9] and 1.45 in [10]. For the same molecule, the composite z-score in test [2] is -0.012.
In the case of `CCN(CC)c1ccc(N2CC=CC34O[C@@H]5/C=C\CCCOC(=O)C5[C@H]3C(=O)N(CCCO)[C@@H]4C2=O)cc1` (stereo not given in full), the z-score was -0.522 (inactive) in test [1]; 1.78 (inactive) in test [3]; 0.225 (inactive) in [4]; -0.462 (inactive) in test [5]; 0.308 (inactive) in [6]; -0.219 in test [7]. Further, the z-score is 0.024 (inactive) in test [8], 0.558 (inactive) in test [9] and 0.931 in [10]. Moreover, the composite z-score in test [2] was found to be 0.235.
`CC(C)CNC(=O)[C@@]1(C)c2ccccc2C(=O)N(C(C)C)[C@H]1c1ccc(CO)cc1`: the z-score in test [1] was -0.144 (inactive); in [3] it was 1.54 (inactive); in [4], 0.344 (inactive); in [5], 0.24 (inactive); in test [6], -0.0642 (inactive); in test [7], -0.53. Also, the z-score is -0.93 (inactive) in test [8], 0.227 (inactive) in test [9] and -0.85 in [10]. The same molecule registered a composite z-score in test [2] of 0.045.
Consider `Cc1c(NC(=O)/C(C#N)=C/C=C/c2ccccc2)c(=O)n(-c2ccccc2)n1C`, for which the z-score in test [1] was 0.813 (inactive); in test [3], 1.96 (inactive); in test [4], 0.379 (inactive); in [5], 0.0643 (inactive); in test [6], 0.205 (inactive); in [7] it was -0.25. The z-score in test [8] was -0.328 (inactive); in test [9], 0.0418 (inactive); in test [10], 0.649. This molecule also registered a composite z-score in test [2] of -0.213.
In the case of `CN1C(=O)C2C=CC(C(O)C=Cc3ccc([N+](=O)[O-])cc3)N(N3CCCCC3)C2C1=O` (stereo not given), the z-score is -1.54 (inactive) in test [1]; 2.72 (inactive) in test [3]; 0.962 (inactive) in test [4]; 0.714 (inactive) in test [5]; 1.02 (inactive) in [6]; -0.9 in [7]. Moreover, the values for the z-score in test [8], in test [9] and in test [10] were -0.542 (inactive), -0.397 (inactive) and -1.25, respectively. The same molecule came in with a composite z-score in test [2] of 1.11.
Consider `O=C1[C@H]2C=C(Br)[C@H](C[C@@H]2OCCOCCO)[C@@]12CO2`, for which the z-score in test [1] was -0.927 (inactive); in [3], 0.658 (inactive); in [4] it was 0.276 (inactive); in test [5], -0.0195 (inactive); in test [6], 0.0588 (inactive); in test [7], -0.391. Also, the z-score in test [8] was 1.36 (inactive); in test [9] it was 0.561 (inactive); in test [10], 0.0214. This molecule also returned a composite z-score in test [2] of -0.276.
Consider `C=CCN1C(=O)[C@]2(COC(c3ccc(OCCCO)cc3)=N2)Cc2ccccc21`, for which the z-score was 0.773 (inactive) in test [1]; 23.7 (active) in [3]; 7.4 (inactive) in test [4]; 3.23 (inactive) in test [5]; 0.181 (inactive) in [6]; 1.3 in test [7]. In addition, the z-score is -2.29 (inactive) in test [8], 0.0437 (inactive) in test [9] and -2.56 in test [10]. The molecule also returned a composite z-score in test [2] of 0.228.

(Values after PubChem BioAssay.)
